The nature of test [1]: Primary qHTS for inhibitors of nuclear receptor binding SET domain protein 2 (NSD2) in an isogenic RCH-ACV NSD2 p.E1099K mutant (9B) (AID 1645876).
A short description of test [2]: Primary qHTS for inhibitors of nuclear receptor binding SET domain protein 2 (NSD2) in an RCH-ACV wild type WT cells (2C) (AID 1645877).

Values joined by “and” are separate entries in the source; they are usually repeats but may differ in a detail not shown here. Equal values may be shown once. Records with an inconclusive call do not appear. Values without a mark were called inactive. Active and inactive are the calls of the source. Calls follow the shape of the dose curve; as a rule, active = well fitted curve in the direction sought with a large enough effect; inconclusive = small, poorly fitted or top-dose-only effect, or another doubt; inactive = no such curve, though single readings can be large; an effect the other way counts as inactive or inconclusive.
% is scaled to controls: 0 for no effect and ±100 for the full control effect; potency is read from the fitted curve at half-maximal effect.
Also: nearly all actives have a fitted effect of over 70% in size.

Turning to `Cc1nnc(C[C@@H]2C=C(c3ccc(Cl)cc3)c3ccccc3-n3c(C)nnc32)o1`, the Potency in test [1] was 0.332 µM (active); in test [2] it was 0.296 µM (active).
In the case of `COC(=O)C1=CO[C@@H](O[C@@H]2O[C@H](CO)[C@@H](O)[C@H](O)[C@H]2O)[C@H]2[C@@H]1C=C[C@]21C=C([C@H](C)OC(=O)/C=C/c2ccc(O)cc2)C(=O)O1`, the Potency is 0.383 µM (active) in test [1] and 0.483 µM (active) in test [2].
Take `Cn1cc(-c2cnn3c(N)c(Br)c(C4CCCNC4)nc23)cn1` (stereo unspecified): the Potency in test [1] was 1.18 µM (active); in test [2] it was 1.05 µM (active).
For the molecule `CN(C)CCn1cc(-c2ccc(F)cc2)c(-n2cccc2)n1`, the Potency result in test [1] and in test [2] was “inactive” throughout.
Regarding `C/C=C/C=C/C(=O)O[C@@H]1C=C2COC(=O)[C@]2(O)[C@@]2(C)CCCC(C)(C)[C@H]12`, in test [1], the Potency entry is “inactive”.
Regarding `C=C(C=O)[C@]1(O)C[C@@]2(C)C(=CC1=O)C=C[C@H](OC(=O)/C=C/C=C/[C@H](C)CC)[C@@H]2C`, the Potency in test [1] was 3.17 µM (active); in test [2] it was 1.59 µM (active).
For the molecule `OC[C@H]1O[C@@H](OC/C=C/c2ccc(O)cc2)[C@H](O)[C@@H](O)[C@@H]1O`, the Potency entry in test [1] and in test [2] was “inactive” throughout.
With `Cc1cc2c(c(=O)o1)C=C1CC[C@H]([C@H](C)Cn3cnc(=N)c4[nH]cnc43)C[C@@H]1O2`, the Potency entry in test [1] and in test [2] was “inactive” throughout.
Consider `C=C1C(=O)OC2C(OC(=O)C=C(C)C)C(C)=C3C(=O)C=C(C)C3C(O)C12` (stereo unspecified), for which the Potency in test [1] is 10.1 µM (active); in test [2] it was 3.19 µM (active).
Turning to `Cc1nc(-c2cn3c(n2)-c2ccc(-c4cnn(C(C)(C)C(N)=O)c4)cc2OCC3)n(C(C)C)n1`, the Potency was 7.3 nM (active) and 18.6 nM (active) in test [1]; 5.8 nM (active) and 33.2 nM (active) in test [2].
For the molecule `O=C(NCCCNC(=O)c1ccc[nH]c1=O)c1cc(-c2ccccc2)on1`, the Potency in test [1] is 8.33 µM (active); in test [2] it was 9.34 µM (active).
Consider `CC(=O)OC1CC(C)(C(=O)O)CC2C3=CC(=O)C4C5(C)CCC(OC6OC(C(=O)O)C(O)C(O)C6OC6OC(C(=O)O)C(O)C(O)C6O)C(C)(C)C5CCC4(C)C3(C)CCC12C` (stereo unspecified), for which the activity change, negative = viability loss in test [1] is -3.77% [at 9.23 µM]. Also, the activity change, negative = cell killing in test [2] was -8.59% [at 9.23 µM].
For the molecule `O=C(O)C1=CO[C@@H](O[C@@H]2O[C@H](CO)[C@@H](O)[C@H](O)[C@H]2O)[C@@H]2C(CO)=CC[C@H]12`, the Potency entry in test [1] and in test [2] was “inactive” throughout.
On to `Cc1cccc(C#Cc2cc(F)cc(C#N)c2)n1`, for which the Potency entry in test [1] was “inactive”.
On to `COc1cc2c(cc1O)C1(Cc3ccc4c(c3C1O)OCO4)[N+](C)([O-])CC2` (stereo unspecified), for which the Potency result in test [1] is “inactive”.
In the case of `CN(C)CC1CCn2c(c(C3=C(c4cn(C)c5ccccc45)C(=O)NC3=O)c3ccccc32)C1` (stereo unspecified), the values for the Potency in test [1] and in test [2] were 7.28 µM (active) and 5.15 µM (active), respectively.
In the case of `CCC(CC)Nc1nc(C)c(-c2ccc(OC(F)(F)F)cc2OC)nc1OC`, the Potency result in test [1] and in test [2] was “inactive” throughout.
Consider `Cc1cc2ncc(C(=O)NCC(C)(C)NCC(=O)N3CCC[C@H]3C#N)cn2n1`, for which the Potency entry in test [1] and in test [2] was “inactive” throughout.
Turning to `C=C1C(=O)O[C@@H]2/C=C(\CO)CC/C=C(/C=O)C[C@@H](O)[C@@H]12`, the values for the Potency in test [1] and in test [2] were 6.49 µM (active) and 4.09 µM (active), respectively.
On the same counts, the results for `COc1ccc(CCc2nc3c(C)c(-c4c(C)noc4C)c(C)cc3n2CCN2CCOCC2)cc1` are 18.3 µM (active) and 18.3 µM (active).
Take `CCOC(=O)c1csc(Nc2ccc(Cl)cc2)n1`: the Potency in test [1] was 18.3 µM (active).
Take `COC1=CC(=O)C[C@@H](C)[C@@]12Oc1c(Cl)c(OC)cc(OC)c1C2=O`: the Potency entry in test [1] and in test [2] was “inactive” in each case.
As to `CC(=O)OC[C@]12[C@H](OC(C)=O)[C@H](OC(=O)c3ccccc3)[C@@H]3[C@@H](OC(C)=O)[C@]1(OC3(C)C)[C@H](C)C[C@H](OC(C)=O)[C@@H]2OC(=O)c1ccccc1`, the Potency result in test [1] is “inactive”.
`CC(C)(Cc1ccccc1)NCC(O)c1ccc(O)c(NS(C)(=O)=O)c1` (stereo unspecified): in test [1], the Potency result was “inactive”.
Take `O=C(Nc1cccnn1)N1CCN(c2nccc(-c3ccc(F)c(F)c3)n2)CC1`: the Potency result in test [1] and in test [2] was “inactive” throughout.
On to `CN1CC[C@@H](c2c(O)cc(O)c3c(=O)cc(-c4ccc(C(F)(F)F)cc4Cl)oc23)[C@@H]1CO`, for which the Potency is 18.6 µM (active) in test [1] and 16.6 µM (active) in test [2].
On to `C=C1CC(=O)C2OC2(C)CC2OC(=O)C(=C)C2C(O)C1OC(=O)/C(C)=C\C` (stereo unspecified), for which the Potency in test [1] was 3.19 µM (active); in test [2], 2.01 µM (active).
On the same counts, the results for `CC1(CO)CC2C(O)C3=C(CC(C)(O)C2C1)C(=O)OC3` (stereo unspecified) are “inactive” and “inactive”.
As for `CC(=O)O[C@@]12CO[C@@H]1C[C@H](O)[C@@]1(C)C(=O)[C@H](O)C3=C(C)[C@@H](OC(=O)[C@H](O)[C@@H](NC(=O)OC(C)(C)C)c4ccccc4)C[C@@](O)([C@@H](OC(=O)c4ccccc4)C12)C3(C)C` (stereo partly specified), the Potency in test [1] is 0.004 µM (active); in test [2] it was 0.0032 µM (active).
Turning to `C=CS(=O)(=O)NC1CCN(C(=O)CNc2cc(I)c(Cl)cc2OC)CC1`, the Potency in test [1] was 4.59 µM (active); in test [2], 3.25 µM (active).
As for `COc1ccc2[nH]c(=O)c3c(c2c1)OC(C)(C)C=C3`, the Potency in test [1] and in test [2] was 14.5 µM (active) throughout.
On to `COC1C(OC(=O)/C=C/C=C/C=C/C=C/C(=O)O)CCC2(CO2)C1C1(C)OC1CC=C(C)C` (stereo unspecified), for which, in test [1], the Potency entry is “inactive”.
`CC(C)C[C@H](C(=O)O)c1cc(-c2ccc(C(F)(F)F)cc2)cc(-c2ccc(C(F)(F)F)cc2)c1`: the Potency in test [1] is 9.16 µM (active); in test [2], 11.5 µM (active).
The corresponding values for `CC(C)(C)[C@H](NC(=O)c1ccc(N)c(Cl)c1)C(=O)N1CCC[C@H]1C(=O)N[C@H](C#N)CC(=O)O` are “inactive” and “inactive”.

For the origin of these results see PubChem BioAssay (NCATS).
